Consider 7 compounds from PubChem BioAssay (Tox21).

Experiment [1] can be described thus: Nuclear factor erythroid 2-related factor 2/antioxidant responsive element (Nrf2/ARE) small molecule agonists: qHTS cell viability counter screen in human keratinocytes (AID 1919968; active = well fitted curve in the direction sought with a large enough effect in the repeat runs; an effect the other way counts as inactive or inconclusive; also: nearly all actives have a fitted effect of over 55% in size). The essentials:
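Seed 1,500 KeratinoSens cells per well, then incubate 5 h at 37 C/5% CO2. Add compounds in DMSO and incubate 23 h. Add CellTiter-Fluor, wait 1 h and read fluorescence.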

Experiment [2] can be described thus: Nuclear factor erythroid 2-related factor 2/antioxidant responsive element (Nrf2/ARE) small molecule agonists: luciferase reporter gene qHTS assay in human keratinocytes (AID 1919969; also: nearly all actives have a fitted effect of over 35% in size; also: potency is read from the fitted curve at half-maximal effect). (In a reporter assay the amount or activity of a reporter protein is the signal.)
Experiment [3] deals with Gonadotropin-releasing hormone receptor (Homo sapiens) (UniProt P30968). Briefly: Human gonadotropin-releasing hormone receptor (GnRHR) small molecule agonists, calcium flux assay in GnRHR-HEK293 cells (AID 1920063). Also: nearly all actives have a fitted effect of over 35% in size. The method, boiled down: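 Cells: HEK293 stably expressing human GnRHR. Steps: overnight (18 h) culture, 1 h calcium dye loading at 37 C, compound addition, kinetic fluorescence read at 480/540 nm. Each compound tested at 15 concentrations in triplicate.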
Sequence of Gonadotropin-releasing hormone receptor (Homo sapiens) (P30968 whole entry, looked up): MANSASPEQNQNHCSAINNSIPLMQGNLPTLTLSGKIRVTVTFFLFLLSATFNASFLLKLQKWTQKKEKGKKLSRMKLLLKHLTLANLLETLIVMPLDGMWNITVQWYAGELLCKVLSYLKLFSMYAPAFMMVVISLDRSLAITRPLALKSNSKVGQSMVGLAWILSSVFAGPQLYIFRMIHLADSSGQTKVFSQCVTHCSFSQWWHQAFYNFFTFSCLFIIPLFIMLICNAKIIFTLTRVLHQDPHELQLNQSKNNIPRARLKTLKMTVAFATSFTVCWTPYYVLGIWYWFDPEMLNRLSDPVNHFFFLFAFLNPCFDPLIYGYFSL

For experiment [4], the target named is KiSS-1 receptor (Homo sapiens) (UniProt Q969F8). Briefly: Human kisspeptin (KISS1R) small molecule agonists, calcium flux assay in KISS1R-HEK293 cells (AID 1920064; active = well fitted curve in the direction sought with a large enough effect in the repeat runs; an effect the other way counts as inactive or inconclusive). The method, boiled down:
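Cells plated and incubated 18 h; dye added, 1 h at 37 C; compounds in DMSO pinned in; signal read at 480/540 nm every second for 3 min. Each compound tested at 15 concentrations in triplicate.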
A general note: Calcium flux is commonly read through the fluorescence of an indicator in the cells.

Experiment [5] is described as follows: p53 small molecule agonists, cell-based qHTS assay with human liver microsomes (AID 1963577).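 Also: p53 response element beta-lactamase reporter cells with liver microsomes plus NADPH.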 The essentials: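 With metabolic activation: human liver microsomes (0.5 mg/mL final) plus NADPH (0.5 mg/mL final) added alongside compounds to p53RE-bla cells; 16 h 37 C exposure; beta-lactamase read by LiveBLAzer fluorescence.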
On the technique in general: Quantitative high-throughput screening tests each substance at several concentrations.

The nature of experiment [6]: p53 small molecule agonists, cell-based qHTS assay with rat liver microsomes (AID 1963578). The essentials: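 Metabolic activation by rat liver microsomes and NADPH, each 0.5 mg/mL final, added right after compounds to p53RE-bla reporter cells (4,000/well, plated 5 h earlier). 16 h at 37 C, then LiveBLAzer substrate for 2 h at room temperature in the dark; fluorescence read-out.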

Experiment [7] in a line: p53 small molecule agonists, cell-based qHTS assay with human liver microsomes: qHTS cell viability counter screen (AID 1963579). Also: nearly all actives have a fitted effect of over 45% in size. The essentials:
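Metabolic activation used human liver microsomes and NADPH, both 0.5 mg/mL final, over 16 hours at 37 C on p53RE-bla cells (4,000/well). Cytotoxicity measured by CellTiter-Glo luminescence, 30 min at room temperature.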

A short description of experiment [8]: p53 small molecule agonists, cell-based qHTS assay with rat liver microsomes: qHTS cell viability counter screen (AID 1963580). Also: nearly all actives have a fitted effect of over 45% in size. The method, boiled down: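 Intracellular ATP, by CellTiter-Glo luminescence, defines viability. HCT-116 p53RE-bla cells, 4,000 per well, were compound-treated in the presence of rat liver microsomes and NADPH for 16 h at 37 C.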
Experiment [9] is described as follows: p53 small molecule agonists, cell-based qHTS assay: qHTS cell viability counter screen (AID 1963581). Also: nearly all actives have a fitted effect of over 45% in size. The essentials: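 Cells: HCT-116 with p53 response element-driven beta-lactamase. Treatment: 16 h, 37 C, compounds in DMSO. Read: CellTiter-Glo luminescence after 30 min RT.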
The nature of experiment [10]: p53 small molecule agonists, cell-based qHTS assay (AID 1963582; active = well fitted activation curve with a large enough effect in the signal ratio in the repeat runs, not every such curve was filed as active; the % refers to the signal ratio). The method, boiled down:
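Quantitative HTS in p53RE-bla cells: after a 5 h settling period, compounds delivered in DMSO were left on cells for 16 h at 37 C, and reporter induction was measured as fluorescence following 2 h substrate loading.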

Experiment [11] addresses 5-hydroxytryptamine receptor 2A (Homo sapiens) (UniProt P28223). As to the kind of experiment: 5-hydroxytryptamine receptor 2A (HTR2A) small molecule antagonists, cell-based qHTS assay (AID 1963586). Also: nearly all actives have a fitted effect of over 45% in size. The essentials: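 Antagonist-mode intracellular calcium assay: DOI (4 nM) added after 5 min compound pre-incubation at room temperature to dye-loaded HTR2A-CHO cells. Fluorescence followed for 3 min, sampled every second.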

Experiment [12] has the same target. As to the kind of experiment: 5-hydroxytryptamine receptor 2A (HTR2A) small molecule agonists, cell-based qHTS assay (AID 1963587). Also: nearly all actives have a fitted effect of over 30% in size. The essentials:
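Kinetic calcium-flux fluorescence (2 min, 1 sec intervals) after compound addition in agonist mode. HTR2A-CHO cells were cultured 18 h, then dye-loaded 1 h at 37 C.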

Experiment [13] deals with Muscarinic acetylcholine receptor M1 (Homo sapiens) (UniProt P11229). As to the kind of experiment: Cholinergic receptor muscarinic 1 (CHRM1) small molecule antagonists, cell-based qHTS assay (AID 1963588). Also: nearly all actives have a fitted effect of over 40% in size. The essentials:
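CHRM1-CHO calcium-flux assay, antagonist mode. Cells were seeded 18 h, dye-loaded 1 h at 37 C and given compound for 5 min at RT, then acetylcholine was added at 50nM. FDSS fluorescence was read 3 min; 15 concentrations, three runs.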

For experiment [14] the target is unchanged. Briefly: Cholinergic receptor muscarinic 1 (CHRM1) small molecule agonists, cell-based qHTS assay (AID 1963589). Also: nearly all actives have a fitted effect of over 35% in size. The method, boiled down: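 Agonist-mode qHTS in CHO cells stably carrying human muscarinic M1. Intracellular calcium is tracked by fluorescence every second after compound transfer; each compound runs at 15 concentrations in three independent runs.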

Experiment [15] can be described thus: cAMP Responsive Elements (CRE) small molecule agonists, cell-based qHTS assay (AID 1963590). The essentials:
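Agonist mode qHTS in CRE-bla HEK 293T cells: compounds dosed from DMSO for 3 h at 37 C/5% CO2, followed by LiveBLAzer B/G FRET substrate for 2 h at room temperature.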

Experiment [16] has as its target Beta-2 adrenergic receptor (Homo sapiens) (UniProt P07550). As to the kind of experiment: Adrenergic beta2 receptor (ADRB2) small molecule antagonists, cell-based qHTS assay (AID 1963592). Also: series mostly up to about 92 µM; nearly all actives have a fitted effect of over 50% in size. The essentials: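 Cells (CHO, stable ADRB2 overexpression) incubated 18-20hr at 37C; compounds added from DMSO; agonist mix (1nM isoproterenol, 100uM IBMX, 25uM Ro-20-1724) added; 0.5hr RT; d2-cAMP and anti-cAMP-cryptate added; 1hr RT; 665/615 nm read.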

In experiment [17] the target is D(2) dopamine receptor (Homo sapiens) (UniProt P14416). As to the kind of experiment: Dopamine D2 receptor (DRD2) small molecule agonists, cell-based qHTS assay (AID 1963594). Also: nearly all actives have a fitted effect of over 35% in size. The essentials:
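cAMP accumulation in DRD2-HEK293 cells measured by HTRF after 1 h detection; compounds added 10 min before NKH477 (200nM […]) forskolin-analogue stimulation, 30 min at room temperature, with Ro20-1724 present at 0.1 mM final.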

For experiment [18] the target is unchanged. As to the kind of experiment: Dopamine D2 receptor (DRD2) small molecule antagonists, cell-based qHTS assay (AID 1963595; active = well fitted inhibition curve with a large enough effect in the signal ratio in the repeat runs, with a control signal flat; the % refers to the signal ratio). The essentials:
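DRD2-HEK293; 0.1 mM Ro20-1724; cpd 10 min RT; NKH477 200 nM + quinpirole 12 nM, 30 min RT; HTRF cAMP (cAMP-d2/anti-cAMP cryptate), 665/620 nm ratio after 1 h.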

The nature of experiment [19]: cAMP Responsive Elements (CRE) small molecule antagonists, cell-based qHTS assay (AID 1963591; active = well fitted inhibition curve with a large enough effect in the signal ratio in the repeat runs, not every such curve was filed as active; the % refers to the signal ratio). The essentials:
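Antagonist mode: test compounds are co-incubated with the adenylyl cyclase activator NKH477 (0.25 uM final) on CRE-bla HEK293T cells for 3 h at 37 °C, followed by LiveBLAzer substrate loading.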

Experiment [20] can be described thus: G protein-coupled receptor (GPCR) small molecule agonists, calcium flux assay: HEK293 wild type cell line counter screen (AID 1920065). The method, boiled down:
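Counter-screen of the Tox21 10K library for non-specific calcium release: dye-loaded cells received compounds in DMSO and were monitored by kinetic fluorescence (480/540 nm, 3 min). Fifteen concentrations, run in triplicate.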

Unmarked numbers belong to inactive results. Results filed as inconclusive are left out. Calls of active or inactive are those of the source. Unless noted, calls follow the shape of the full dose curve.
% is scaled to controls: 0 for no effect and ±100 for the full control effect.

Sequence of KiSS-1 receptor (Homo sapiens) (Q969F8 whole entry, looked up): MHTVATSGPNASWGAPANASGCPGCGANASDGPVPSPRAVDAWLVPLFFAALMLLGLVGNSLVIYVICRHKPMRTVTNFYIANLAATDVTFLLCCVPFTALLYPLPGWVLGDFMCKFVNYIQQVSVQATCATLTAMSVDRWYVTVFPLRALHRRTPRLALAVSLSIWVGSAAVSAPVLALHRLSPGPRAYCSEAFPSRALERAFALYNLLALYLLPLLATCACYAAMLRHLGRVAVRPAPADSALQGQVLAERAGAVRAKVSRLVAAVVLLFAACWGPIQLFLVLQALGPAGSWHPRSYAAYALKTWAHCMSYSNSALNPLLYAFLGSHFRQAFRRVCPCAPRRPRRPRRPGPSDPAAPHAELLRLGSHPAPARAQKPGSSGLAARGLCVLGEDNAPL
Sequence of Beta-2 adrenergic receptor (Homo sapiens) (P07550 whole entry, looked up): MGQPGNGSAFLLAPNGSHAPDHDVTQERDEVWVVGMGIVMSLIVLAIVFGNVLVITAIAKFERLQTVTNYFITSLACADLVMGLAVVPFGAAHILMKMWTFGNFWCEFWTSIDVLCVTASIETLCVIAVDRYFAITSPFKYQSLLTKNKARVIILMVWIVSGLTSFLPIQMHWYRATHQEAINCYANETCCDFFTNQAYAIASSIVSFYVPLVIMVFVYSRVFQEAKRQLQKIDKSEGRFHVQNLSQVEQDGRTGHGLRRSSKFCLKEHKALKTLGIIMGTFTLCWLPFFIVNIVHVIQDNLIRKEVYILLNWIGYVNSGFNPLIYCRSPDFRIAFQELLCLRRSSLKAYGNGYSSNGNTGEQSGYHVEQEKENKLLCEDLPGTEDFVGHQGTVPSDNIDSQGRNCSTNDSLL
Sequence of 5-hydroxytryptamine receptor 2A (Homo sapiens) (P28223 whole entry, looked up): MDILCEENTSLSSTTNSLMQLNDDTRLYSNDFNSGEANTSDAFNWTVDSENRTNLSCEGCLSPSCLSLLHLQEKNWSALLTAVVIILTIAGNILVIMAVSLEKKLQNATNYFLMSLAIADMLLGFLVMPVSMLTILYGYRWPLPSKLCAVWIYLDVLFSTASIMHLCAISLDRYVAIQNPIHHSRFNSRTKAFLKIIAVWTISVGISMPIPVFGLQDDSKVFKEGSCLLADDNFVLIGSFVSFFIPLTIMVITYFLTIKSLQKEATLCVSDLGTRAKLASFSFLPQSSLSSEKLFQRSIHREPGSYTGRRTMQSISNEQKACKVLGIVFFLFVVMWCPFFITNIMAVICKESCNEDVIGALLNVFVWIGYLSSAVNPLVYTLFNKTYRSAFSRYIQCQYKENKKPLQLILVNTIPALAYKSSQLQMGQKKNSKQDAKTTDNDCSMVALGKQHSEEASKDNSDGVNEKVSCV
Sequence of D(2) dopamine receptor (Homo sapiens) (P14416 whole entry, looked up): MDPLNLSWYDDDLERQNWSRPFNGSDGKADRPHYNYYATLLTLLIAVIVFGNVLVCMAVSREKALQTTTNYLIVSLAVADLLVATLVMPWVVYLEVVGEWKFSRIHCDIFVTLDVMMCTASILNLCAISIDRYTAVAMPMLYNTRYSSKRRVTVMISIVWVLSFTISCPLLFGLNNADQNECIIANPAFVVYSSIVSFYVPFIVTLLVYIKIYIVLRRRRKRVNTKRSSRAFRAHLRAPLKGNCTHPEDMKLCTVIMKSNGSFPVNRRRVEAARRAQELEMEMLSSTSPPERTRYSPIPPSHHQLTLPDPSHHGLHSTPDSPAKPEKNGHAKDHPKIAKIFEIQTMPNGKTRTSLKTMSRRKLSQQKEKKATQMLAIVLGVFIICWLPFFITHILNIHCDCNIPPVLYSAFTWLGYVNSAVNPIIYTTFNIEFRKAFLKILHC
Sequence of Muscarinic acetylcholine receptor M1 (Homo sapiens) (P11229 whole entry, looked up): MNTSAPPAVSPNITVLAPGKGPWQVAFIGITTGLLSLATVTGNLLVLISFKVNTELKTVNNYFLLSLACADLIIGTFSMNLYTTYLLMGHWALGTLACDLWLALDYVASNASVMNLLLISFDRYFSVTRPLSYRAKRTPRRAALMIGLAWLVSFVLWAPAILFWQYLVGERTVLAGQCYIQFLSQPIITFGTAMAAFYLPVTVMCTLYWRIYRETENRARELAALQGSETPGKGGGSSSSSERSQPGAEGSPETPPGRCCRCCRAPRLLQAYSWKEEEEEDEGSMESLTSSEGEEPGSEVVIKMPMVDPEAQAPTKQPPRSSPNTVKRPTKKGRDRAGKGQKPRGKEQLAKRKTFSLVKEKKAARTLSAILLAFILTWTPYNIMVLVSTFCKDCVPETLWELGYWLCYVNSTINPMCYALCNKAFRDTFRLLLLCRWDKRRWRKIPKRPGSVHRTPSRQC

For the compound `COc1ccc(OC)c(NC(=O)CC(C)=O)c1`, the Potency result in experiment [1], in experiment [2], in experiment [3], in [5], in [6] and in experiment [7] was “inactive” throughout. Also, the Potency entry in experiment [8], in experiment [9], in experiment [10], in experiment [11], in [12] and in [13] was “inactive” throughout. The Potency result in experiment [14], in experiment [15], in experiment [16], in experiment [17] and in experiment [18] was “inactive” in each case. Besides, the outcome in [4] was inactive.

With `CC(C)(C)OC(=O)N1C[C@@H](F)C[C@H]1C(=O)O`, the Potency result in experiment [1], in [2], in experiment [3], in experiment [5], in experiment [6] and in experiment [7] was “inactive” in each case. In addition, the Potency result in experiment [8], in experiment [9], in experiment [10], in [11], in experiment [12] and in [13] was “inactive” throughout. Also, the Potency entry in experiment [14], in experiment [15], in [19] and in experiment [16] was “inactive” each time. Moreover, the outcome in [4] was inactive.

As for `CC(C)C[C@@H](N)C(=O)O`, the figures for the activity change, negative = cytotoxicity in experiment [1] and in [9] were 2.62% [at 19 µM] and -2.8% [at 13.5 µM], respectively. Further, the activity, positive = activation in [2] was -3.08% [at 19 µM]. Further, in experiment [3], the activity change was 0.203% [at 11.8 µM, hits give high values]. The activation in [4] is -0.242% [at 15.8 µM]; in [20], -0.27% [at 11.8 µM]; in experiment [6], -1.65% [at 13.6 µM]; in experiment [10], -0.189% [at 13.5 µM]; in [12], 2.38% [at 15.9 µM]; in experiment [14], 10.1% [at 15.8 µM]. Besides, the activation in experiment [15] is 0.0359% [at 19 µM]; in [17], 5.36% [at 19 µM]. For the same compound, the activity, negative = inhibition in experiment [13] was 0.917% [at 12.6 µM]. For the same compound, the activity change, negative = inhibition in [19] was -5.02% [at 18.9 µM]; in [16], 9.37% [at 19 µM]; in experiment [18], 4.57% [at 18.9 µM].

With `CC(C)(C)C1CCC(=O)CC1`, the Potency result in experiment [1], in experiment [3], in experiment [6], in experiment [8], in experiment [9] and in experiment [12] was “inactive” in each case. Also, the Potency result in [14], in experiment [15], in experiment [19], in experiment [16] and in [18] was “inactive” each time. The Potency in experiment [2] is 68.6 µM (active). In addition, the result in [4] and in experiment [20] was inactive.

On to `CCCCCCCCCCCCCC=O`, for which the activity change, negative = cytotoxicity in experiment [1] is -1.13% [at 8.39 µM]; in experiment [7], -3.87% [at 5.99 µM]; in experiment [8] it was 0.418% [at 5.99 µM]; in experiment [9], -2.03% [at 5.99 µM]. Besides, in experiment [2], the activity, positive = activation is 0.0623% [at 8.39 µM]. The activity change in [3] was -0.408% [at 5.22 µM, hits give high values]. The activation is 0.0205% [at 6.97 µM] in experiment [4]; 0.781% [at 5.99 µM] in experiment [5]; -2.08% [at 5.99 µM] in experiment [6]; 5.85% [at 5.99 µM] in [10]; -1.86% [at 7.02 µM] in [12]; 0.649% [at 6.97 µM] in [14]. Besides, the activation in experiment [15] was -0.0207% [at 8.39 µM]; in [17], 1.32% [at 8.39 µM]. The results for the activity, negative = inhibition in experiment [11] and in experiment [13] were 4.12% [at 5.62 µM] and 4.29% [at 5.58 µM], respectively. The results for the activity change, negative = inhibition in [19], in [16] and in [18] were 0.604% [at 8.39 µM], 0.833% [at 8.39 µM] and 7.61% [at 8.38 µM], respectively.

Regarding `CCC(=O)O[C@]1(C(=O)SCF)[C@H](C)C[C@H]2[C@@H]3C[C@H](F)C4=CC(=O)C=C[C@]4(C)[C@@]3(F)[C@@H](O)C[C@@]21C`, the Potency entry in experiment [1], in [2], in experiment [3], in experiment [6], in experiment [8] and in experiment [9] was “inactive” throughout. Further, the Potency entry in [11], in [12], in experiment [13], in experiment [19], in experiment [16] and in [17] was “inactive” throughout. Also, the Potency entry in experiment [18] was “inactive”. In addition, the result in [4] and in experiment [20] was inactive.

`O=C(Nc1cccc2c(=O)cc(-c3nn[nH]n3)oc12)c1ccc(OCCCCc2ccccc2)cc1`: the Potency entry in experiment [1], in [2], in [3], in experiment [6], in [8] and in experiment [10] was “inactive” each time. Also, the Potency entry in experiment [11], in [13], in [14], in experiment [16] and in experiment [17] was “inactive” in each case. The outcome in experiment [4] and in [20] was inactive.
